In the library only some 9.4% were active in any assay of this set; here they are far more common.
NPC1 promoter act: qHTS Assay for NPC1 Promoter Activators. Huh7 NPC1 promoter luciferase reporter, 24 h. Potency, µM (top dose mostly 9.22 µM), without a hit: at the top dose activation, hits mostly activators. 2.4% of 320,000 active; also: % of control where 0% means no effect; nearly all actives have a fitted effect of over 60% in size
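Luciferase expression driven by the NPC1 promoter was measured in stably transfected Huh7 cells after a 24 h compound incubation, using a luciferase reagent and a luminescence read.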
SMN2 splice enh: qHTS Assay for Enhancers of SMN2 Splice Variant Expression; HEK293 SMN2-luciferase splicing reporter, luminescence, 30-36 h; Potency, µM (top dose mostly 46.1 µM), without a hit: top-dose activity change, positive = activation, usual class: activators; 2.8% of 210,000 active; AID 1458, 2008; also: % of control where 0% means no effect; nearly all actives have a fitted effect of over 55% in size
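qHTS luciferase splicing reporter: luminescence rises when SMN2 exon 7 is included in transfected HEK293 cells. Compound exposure lasted 30-36 h at 37C, with 4.5 mM final sodium butyrate as control, followed by a ONE-Glo read.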
FLuc modulator: qHTS profiling assay for firefly luciferase inhibitor/activator using purifed enzyme and Km concentrations of substrates (counterscreen for miR-21 project). Luciferin 4-monooxygenase (Photinus pyralis), P08659. purified FLuc, Km substrates, luminescence inhibition. Potency, µM (doses to about 57.5 µM), without a hit: at the highest dose activity change, negative = inhibition, hits mostly inhibitors. 6.9% of 360,000 active;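 also: plate controls were vehicle for no effect and reference inhibitor for full effect; nearly all actives have a fitted effect of over 55% in size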
Target sequence (P08659 whole entry, looked up): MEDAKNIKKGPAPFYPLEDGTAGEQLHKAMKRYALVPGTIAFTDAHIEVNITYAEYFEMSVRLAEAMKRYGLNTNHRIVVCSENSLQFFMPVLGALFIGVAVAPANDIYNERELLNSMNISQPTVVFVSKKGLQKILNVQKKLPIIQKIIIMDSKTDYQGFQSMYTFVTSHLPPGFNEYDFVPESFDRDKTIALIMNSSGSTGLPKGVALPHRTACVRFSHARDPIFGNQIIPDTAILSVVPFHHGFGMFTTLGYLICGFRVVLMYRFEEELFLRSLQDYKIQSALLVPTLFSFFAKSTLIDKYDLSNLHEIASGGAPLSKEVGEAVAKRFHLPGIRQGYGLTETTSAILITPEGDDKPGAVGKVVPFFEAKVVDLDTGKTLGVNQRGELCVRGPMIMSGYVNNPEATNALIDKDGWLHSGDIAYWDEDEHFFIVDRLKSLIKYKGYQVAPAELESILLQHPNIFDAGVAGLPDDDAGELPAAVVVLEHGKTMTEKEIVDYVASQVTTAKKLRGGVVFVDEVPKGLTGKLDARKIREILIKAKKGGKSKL
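Purified P. pyralis luciferase (10nM final) with 10uM D-luciferin and 10uM ATP (Km levels) in 50mM Tris acetate pH 7.5, 10mM Mg acetate, 0.01% Tween-20, 0.05% BSA; qHTS 6-point titration, ~60 µM downward; luminescence read.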
ELG1 genotox: qHTS screen for small molecules that induce genotoxicity in human embryonic kidney (HEK293T) cells expressing luciferase-tagged ELG1; HEK293T ELG1-luciferase reporter, luminescence, 16 h; Potency, µM (series often up to 46 µM), for inactives: at the top dose activity change, positive = activation, most hits filed as activators; 1.3% of 330,000 active; also: % of control where 0% means no effect; nearly all actives have a fitted effect of over 60% in size
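HEK293T cells expressing luciferase-tagged ELG1 were exposed to compound or DMSO vehicle for 16 hr at 37 °C and 5% CO2. Luciferase activity was then measured with ONE-Glo after 30 min at room temperature.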
ELG1 repair inh: qHTS screen for small molecules that inhibit ELG1-dependent DNA repair in human embryonic kidney (HEK293T) cells expressing luciferase-tagged ELG1; Potency, µM (series often up to 46.1 µM), for the others: at the top dose activity change, negative = inhibition, actives largely listed as inhibitors; HEK293T ELG1-luciferase reporter, luminescence, 16 h; DNA damage induced by 5-fluorouridine; 2.3% of 330,000 active; also: % is scaled to controls: 0 for no effect and ±100 for the full control effect; nearly all actives have a fitted effect of over 55% in size
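Cells (2,000 per well) received 5-fluorouridine plus test compound or DMSO and were incubated 16 hr at 37 °C, 5% CO2. Luciferase activity was read by luminescence 30 min after ONE-Glo addition; signal suppression marked inhibition of damage-induced ELG1 function.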
Rab9 promoter act: qHTS Assay for Rab9 Promoter Activators. Huh7 Rab9 promoter-luciferase reporter, luminescence, 24 h. Potency, µM (top dose mostly 9.22 µM), without a hit: top-dose activation, negative = inhibition, hits mostly activators. 2.8% of 320,000 active. AID 485297, 2010; also: % of control where 0% means no effect; nearly all actives have a fitted effect of over 60% in size
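Using Huh7 cells stably transfected with Rab9 promoter–luciferase, compounds were incubated 24 h at 37 °C, 5% CO2; luciferase luminescence was read 10 min after reagent addition.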
Numbers without * were called inactive; ? = inconclusive; . = no result shown; [ ] = dose if it differs, or a comment. Calls follow the shape of the dose curve; as a rule, active = well fitted curve in the direction sought with a large enough effect; inconclusive = small, poorly fitted or top-dose-only effect, or another doubt; inactive = no such curve, though single readings can be large; an effect the other way counts as inactive or inconclusive. Potency is read from the fitted curve at half-maximal effect.

SMILES	NPC1 promoter act	SMN2 splice enh	FLuc modulator	ELG1 genotox	ELG1 repair inh	Rab9 promoter act
CCN1c2ccccc2-c2nc(SCC(=O)Nc3c(C)cc(C)cc3C)ncc2S1(=O)=O	.	.	3.2%	.	.	.
CC1(C)Cc2c(sc(NC(=O)c3ccco3)c2C(=O)O)CO1	?	?	6.75µM*	?	?	?
CCCn1c(N)c(C(=O)CSc2nnc(-c3ccoc3C)n2C)c(=O)n(C)c1=O	-2.1%	.	-0.9%	-0.9%	-8.1%	2.7%
CCOC(=O)CNc1oc(-c2ccccc2)nc1-c1ccccc1	.	15.6%	.	.	.	.
CC(=O)Nc1cccc(C(=O)N/N=C/c2c[nH]c3ccccc23)c1	27.6%	.	15.1µM*	3.9%	20.4%	22.7%
CCC(=O)Nc1cccc(-c2ccc(N3CCCCC3)nn2)c1	0.562µM*	.	0.536µM*	2.31µM*	?	0.447µM*
COc1ccc(C(=O)Nc2ccc(N3CCCC3)cc2)cc1OC	3.55µM*	.	5.36µM*	?	?	3.98µM*
Cc1csc(NC(=O)CCc2c(C)nc3cc(-c4ccc(Cl)cc4)nn3c2C)n1	1.3%	-83.2%	10.7µM*	-14.8%	?	-2.4%
O=C(Cn1nnc(-c2ccccc2Cl)n1)N1CCCCC1	?	.	16.9µM*	?	?	3.98µM*
CCc1ccc(C2c3c(oc4ccc(F)cc4c3=O)C(=O)N2CCc2ccc(OC)cc2)cc1 (configuration not stated)	.	5.0%	2.0%	.	.	.
Cc1nc(NS(=O)(=O)c2ccccc2)sc1C(=O)NNS(=O)(=O)c1ccccc1	-4.1%	.	-10.0%	0.5%	11.0%	1.2%
CCc1ccc2nc(N(CCN(C)C)C(=O)c3ccc4ncsc4c3)sc2c1	2.82µM*	.	13.5µM*	3.66µM*	?	1.78µM*
S=C(Nc1ccc(Br)cc1Cl)Nn1cnnc1	-0.2%	-3.1%	?	0.6%	6.1%	-1.4%
N#Cc1ccccc1Cn1cc(/C=N/Nc2ccc([N+](=O)[O-])cn2)c2ccccc21	-16.3%	-17.2%	3.1%	8.2%	6.51µM*	-8.9%
CCOC(=O)/C(C#N)=C\C=C1C=CN(C)C=C1	2.51µM*	15.8µM*	9.53µM*	?	?	3.55µM*
O=c1c2ccccc2nc(COc2ccccc2)n1/N=C/c1cc([N+](=O)[O-])ccc1O	11.6%	-37.2%	19µM*	-0.2%	-20.8%	10.5%
CCOC(=O)CSc1ncnc2c1cnn2-c1ccc(Cl)cc1	13.5%	7.1%	9.53µM*	17.2%	?	4.5%
O=c1c2sccc2nc(SCc2cc(=O)n3cc(Cl)ccc3n2)n1Cc1ccccn1	?	6.4%	-3.2%	?	?	3.55µM*
O=C(N/N=C/c1ccccc1Cl)c1n[nH]c2c1CCCC2	0.631µM*	0.355µM*	0.213µM*	0.291µM*	?	?
O=C(Nc1nnc(-c2ccncc2)o1)c1cccc(N2C(=O)CCC2=O)c1	-1.9%	-13.9%	-18.7%	1.4%	2.5%	0.4%
O=C(Nc1ccc(OC(F)(F)F)cc1)Nc1cccnc1	?	.	7.57µM*	6.3%	?	?
C/C=C1\CC2C=CC1C2 (configuration not stated)	.	-5.0%	.	.	.	.
Oc1ccc2ccccc2c1Cc1c(O)ccc2ccccc12	.	-3.2%[9.22 µM]	.	.	.	.
O=C(O)c1cc(N/N=C/c2ccc(N3CCOCC3)cc2)ccc1Cl	?	.	0.601µM*	?	?	?
CCn1c(Cn2nnc(-c3ccccc3)n2)nnc1SCC(=O)Nc1ccc(C(C)=O)cc1	?	13.8%	19µM*	14.1%	?	23.9%
SMILES	NPC1 promoter act	SMN2 splice enh	FLuc modulator	ELG1 genotox	ELG1 repair inh	Rab9 promoter act
Cn1nc(C(F)(F)F)cc1C(=O)Nc1ccc(-c2ccno2)cc1	-9.8%	.	-8.2%	-14.7%	13µM*	-2.4%
CC(C)(N=NC(C)(C)C(=N)N)C(=N)N	.	-8.1%[9.22 µM]	.	.	.	.
CCOc1ccc(-c2nc3ccccc3c(=O)o2)cc1	3.55µM*	15.8µM*	0.426µM*	?	?	1.41µM*
Cc1nnc2ccc(-c3ccc(NC(=O)c4ccco4)cc3)nn12	-5.2%	37.0%	1.8%	19.6%	?	0.1%
O=C(Nc1ccc(Cl)cc1)Nc1ccc(-c2cnco2)cc1	4.8%	.	-3.5%	8.2%	19.6%	1.7%
COc1cccc(C(=O)N(Cc2nc(-c3ccc(Cl)cc3)no2)C(C)C)c1OC	.	-14.8%	-9.0%	.	.	.
COc1ccc(C(=O)N/N=C\c2ccc(OC)c(COc3ccccc3Br)c2)c(OC)c1	-5.9%	.	5.1%	-12.5%	8.2µM*	-1.1%
Cc1ccc(OCC(=O)Nc2nonc2-c2ccc(C)c(C)c2)cc1C	.	.	-0.8%	.	.	.
CN(C)S(=O)(=O)c1ccc(C(=O)Nc2ccc3ncccc3c2)cc1	22.4%	.	15.1µM*	?	?	21.8%
C/C(=N\Nc1cc(N2CCOCC2)nc(C)n1)c1cccc([N+](=O)[O-])c1	-20.2%	-40.6%	-14.1%	-4.4%	14.6µM*	-17.3%
CCc1ccc(NC(=S)NC(=O)CC(C)C)cc1	?	8.91µM*	7.57µM*	?	?	?
Cn1c(=O)oc2cc(S(=O)(=O)NC(CC(=O)O)c3cccc(Br)c3)ccc21 (configuration not stated)	.	.	-9.4%	.	.	.
CCC1CCCCN1C(=O)CSc1nnc(-c2ccc(Cl)s2)o1 (configuration not stated)	25.2%	-13.0%	?	27.3%	?	13.3%
O=C(Cn1nnc(-c2cccc(C(F)(F)F)c2)n1)NCc1ccc(F)cc1	.	-6.9%	-1.5%	.	.	.
CCOc1ccc(/C=C\C(C)=N\O)cc1	2µM*	15.8µM*	8.49µM*	10.3µM*	?	2.24µM*
COc1cc(Cl)ccc1OCc1cc(C(=O)NC(C)Cc2cnccn2)no1 (configuration not stated)	2.51µM*	.	6.75µM*	?	?	1.12µM*
COCCn1cnc2c(c1=O)c1nc3ccccc3nc1n2/N=C/c1ccc(OC)c(OC)c1	-1.9%	.	-6.7%	-1.6%	5.8µM*	0.9%
CCOC(=O)c1sc(NC(=O)c2ccccc2)cc1C	1.58µM*	11.2µM*	1.07µM*	1.26µM*	?	0.708µM*
O=C(CSc1nnc2c(n1)[nH]c1ccccc12)Nc1nncs1	2.0%	.	-16.0%	-0.8%	0.5%	3.5%
O=[N+]([O-])c1cc(Oc2cccnc2)cc([N+](=O)[O-])c1	13.4%	-1.7%	0.4%	0.0%	17.1%	-4.8%
COc1cc(/C=N\NC(=O)c2ccc(-c3ccccc3)cc2)cc(OC)c1OC(C)=O	-3.1%	.	?	-1.6%	-25.9%	12.0%

Compound activity: PubChem BioAssay, National Center for Advancing Translational Sciences (NCATS)
